Measurements published in PubChem BioAssay (NCATS).
The source made the active and inactive calls. Calls follow the shape of the dose curve; as a rule, active = well fitted inhibition curve with a large enough effect; inconclusive = small, poorly fitted or top-dose-only effect; inactive = flat fitted curve, though single readings scatter.

The compounds below were run against DNA polymerase III PolC-type (Bacillus subtilis (strain 168)) (UniProt P13267) (assay: qHTS Validation Assay for the Inhibitors of DNA Replication in Gram-Positive Bacteria (AID 485295;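 as to activity change, negative = inhibition: reconstituted holoenzyme with PolC plus beta clamp SSB and primase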)). Conditions: Gram-positive bacterial DNA replication assay; series mostly up to 57.1 µM; activity change, negative = inhibition: at the top concentration.
Procedure: B Subtilis DNA polymerase III holoenzyme complex was assayed for DNA production by fluorescent detection of the double-stranded DNA product with PicoGreen dye. The holoenzyme complex was reconstituted from the following purified protein components: DNA Polymerase III, beta subunit processivity factor, SSB single-stranded DNA binding protein, and Primase. Single-stranded, circular M13Gori was used as a substrate with dNTPs and NTPs also supplied to the substrate reagent. Compounds from the NCGC collection were incubated with the holoenzyme mixture for […] at room temperature to allow binding to occur, and then the reaction was started by the addition of substrate. After 30 min incubation at room temperature, PicoGreen solution containing EDTA was added to stop the reaction and to visualize the double-stranded DNA produced. Reaction progress was measured in a ViewLux CCD imager in fluorescence intensity mode by using 480 nm excitation and 540 nm emission filter set.
1. Thaw screening compounds.
2. Label assay plates. Prepare pipette tips, reagent reservoirs, buffers and controls.
1. Thaw Enzymes, DNA template, Nucleotides and PicoGreen dye concentrate. Thawed enzymes are stable on ice for ~1
week. Other thawed components are stable indefinitely.
2. Prepare sufficient quantities of Enzyme, Substrate and PicoGreen Quench mixes (according to Table II). For the number of
compound plates being screened.
3. Ensure that the tip wash station reservoirs have clean water and turn on recirculating chiller so that the chilled deck position
1. Load 2 uL of EDTA controls (250 mM, Background, 100 % inhibition) and 2 uL of DMSO controls (Negative control, 0%
inhibition) in the screening plates (flat-bottomed black 384-well polypropylene, Greiner Bio-one).
2. Place Enzyme mix reservoir on the chiller position of the liquid handler deck. Make sure that chiller will maintain
temperature of Enzyme mix at 4degC. Substrate mix and PicoGreen Quench can be stored at room temp.
3. Program liquid handling robotics to dispense 18 uL of Enzyme mix into assay plates. Wash tips.
4. Aspirate and dispense 2 uL of compound from compound plates, mix and Incubate at room temperature for 10 minutes.
5. Aspirate 5 ul of Substrate mix, dispense into assay plates and mix by pipetting. Wash tips.
6. Incubate at room temperature (21 +/- 1 deg C) for 20 minutes.
7. Quench reactions by addition of 25 uL PicoGreen Quench mix and mix by pipetting (using HTS robotics or bulk reagent
dispenser such as a Multidrop or uFill). Keep plates in the dark or stacked until ready to read fluorescence.
8. Read fluorescence intensity of plates on plate reader using "Fluorescein (Ex 485 nm/ Em 535 nm, 0.1s)" setting.
Potency is read from the fitted curve at half-maximal effect.

DNA polymerase III PolC-type (Bacillus subtilis (strain 168)), sequence (P13267 whole entry, looked up): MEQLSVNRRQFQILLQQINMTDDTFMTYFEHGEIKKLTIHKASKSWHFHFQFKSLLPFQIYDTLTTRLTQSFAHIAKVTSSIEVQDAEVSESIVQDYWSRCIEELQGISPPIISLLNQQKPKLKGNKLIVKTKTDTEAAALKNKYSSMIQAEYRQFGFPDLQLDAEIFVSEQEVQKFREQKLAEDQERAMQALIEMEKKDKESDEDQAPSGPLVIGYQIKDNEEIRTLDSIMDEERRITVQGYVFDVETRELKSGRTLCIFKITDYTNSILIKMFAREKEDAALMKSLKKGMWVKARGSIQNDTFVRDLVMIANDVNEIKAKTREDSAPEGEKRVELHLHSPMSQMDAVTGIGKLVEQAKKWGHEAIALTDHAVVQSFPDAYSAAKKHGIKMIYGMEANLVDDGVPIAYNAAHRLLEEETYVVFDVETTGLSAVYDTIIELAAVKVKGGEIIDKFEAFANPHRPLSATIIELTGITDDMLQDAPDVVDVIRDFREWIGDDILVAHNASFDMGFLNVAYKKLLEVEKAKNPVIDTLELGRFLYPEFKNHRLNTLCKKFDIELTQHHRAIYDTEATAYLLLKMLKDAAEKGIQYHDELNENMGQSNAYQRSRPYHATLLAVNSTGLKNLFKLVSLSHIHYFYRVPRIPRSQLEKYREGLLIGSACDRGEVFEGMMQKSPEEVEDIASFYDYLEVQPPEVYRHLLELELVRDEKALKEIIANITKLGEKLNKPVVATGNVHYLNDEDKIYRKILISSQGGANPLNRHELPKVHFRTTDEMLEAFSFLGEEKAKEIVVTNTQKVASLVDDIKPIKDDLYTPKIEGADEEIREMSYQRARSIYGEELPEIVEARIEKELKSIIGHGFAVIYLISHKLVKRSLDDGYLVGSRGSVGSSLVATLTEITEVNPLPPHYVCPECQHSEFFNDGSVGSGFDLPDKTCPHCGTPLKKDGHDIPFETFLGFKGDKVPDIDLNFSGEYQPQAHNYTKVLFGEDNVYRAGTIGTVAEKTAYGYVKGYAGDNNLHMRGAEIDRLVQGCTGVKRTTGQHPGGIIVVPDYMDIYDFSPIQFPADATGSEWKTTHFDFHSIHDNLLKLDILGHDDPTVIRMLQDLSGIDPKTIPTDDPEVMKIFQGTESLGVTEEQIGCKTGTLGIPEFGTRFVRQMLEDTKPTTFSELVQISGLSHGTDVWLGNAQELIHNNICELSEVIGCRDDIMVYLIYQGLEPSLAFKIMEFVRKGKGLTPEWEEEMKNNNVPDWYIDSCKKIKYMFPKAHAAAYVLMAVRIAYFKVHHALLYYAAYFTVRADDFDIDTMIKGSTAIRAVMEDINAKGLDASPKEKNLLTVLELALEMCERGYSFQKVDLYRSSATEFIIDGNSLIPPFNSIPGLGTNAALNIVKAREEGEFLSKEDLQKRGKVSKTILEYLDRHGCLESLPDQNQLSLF

Structure (SMILES) | activity change, negative = inhibition | Potency
CCc1ccc(/C=C2/SC(=S)NC2=O)cc1 | -4.37% (inactive) | 
S=C(Nc1ccccc1)Nc1nccs1 | -6.3% (inactive) | 
N#C/C(=C\c1ccc(O)c(O)c1)C(=O)Nc1ccccc1 | -5.37% (inactive) | 
O=Nc1c(-c2c(O)[nH]c3ccccc23)[nH]c2ccccc12 | -6.06% (inactive) | 
Cc1cccc(/C=C/c2ccccc2)n1 | 0.712% (inactive) | 
Nc1c(S(=O)(=O)O)cc(Nc2ccc(Nc3nc(Cl)nc(Nc4ccc(S(=O)(=O)O)cc4)n3)c(S(=O)(=O)O)c2)c2c1C(=O)c1ccccc1C2=O |  | 5.32 µM (active)
C[C@H](Cc1ccccc1)Nc1ncnc2c1ncn2[C@@H]1O[C@H](CO)[C@@H](O)[C@H]1O | -2.79% (inactive) | 
C1CCC(N=C(NC23CC4CC(CC(C4)C2)C3)N2CCOCC2)CC1 | -2.96% (inactive) | 
O=C1c2ccccc2C(=O)c2c(NCCc3ccc(O)cc3)ccc(NCCc3ccc(O)cc3)c21 | -3.93% (inactive) | 
CC[N+](CC)(CC)CC | -0.432% (inactive) | 
CN1C2CCCC1CC(NC(=O)c1nn(C)c3ccccc13)C2 (stereo unspecified) | 0.991% (inactive) | 
